Measurements from PubChem BioAssay (NCI).
The panel holds about 83,000 compounds, 20% with a hit somewhere; the sample as a whole holds those more often.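 Activity criterion: percent growth below 10, measured after cells in 96-well plates were exposed to a single compound concentration for 48 hours.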 A number with no mark means an inactive call. Activity calls are given as the source filed them.

Columns and labels:
Experiment in all cases: NCI-60 one-dose screen, 48 h (100 = growth as untreated, 0 = no growth, -100 = all killed)
Settings in all cases: 10 µM unless noted
[1] = tested on: SR leukemia
[2] = tested on: RPMI-8226 leukemia
[3] = tested on: OVCAR-8 ovarian
[4] = tested on: OVCAR-5 ovarian
[5] = tested on: OVCAR-4 ovarian
[6] = tested on: SK-OV-3 ovarian
[7] = tested on: IGROV1 ovarian
[8] = tested on: OVCAR-3 ovarian
[9] = tested on: HS 578T breast
[10] = tested on: NCI/ADR-RES ovarian
[11] = tested on: T-47D breast
[12] = tested on: BT-549 breast
[13] = tested on: MDA-MB-435 melanoma
[14] = tested on: SW-620 colon
[15] = tested on: MCF7 breast
[16] = tested on: HCT-116 colon
[17] = tested on: HCC-2998 colon
[18] = tested on: KM12 colon

Row | Compound | growth [1] | growth [2] | growth [3] | growth [4] | growth [5] | growth [6] | growth [7] | growth [8] | growth [9] | growth [10] | growth [11] | growth [12] | growth [13] | growth [14] | growth [15] | growth [16] | growth [17] | growth [18]
1 | C=CCn1c(SCC(=O)Nc2ccc(C(=O)/C=C/c3cc(OC)c(OC)c(OC)c3)cc2)nnc1-c1cc(-c2ccc(S(N)(=O)=O)cc2)nc2ccccc12 | 28.1% | 4.9% (active) | 57.2% | 123% | 83.7% | 111% | 80.4% | 81.1% | 108% | 103% | 81.1% | 75.2% | 80.2% | 76.8% | 26.5% | 17.2% | 105% | 59.8%
2 | Cc1cc2c(c(C)n1)CN(C(=O)Nc1nc(-c3cncs3)ccc1N)C2 | 95.3% | 93.7% | 92.3% | 103% | 96.7% | 89% | 92.6% | 103% | 104% | 96.5% | 90.5% | 105% | 102% | 107% | 89.3% | 92.3% | 107% | 95.8%
3 | CC(=O)Cc1nsc(NC(=O)c2cc(-c3cc(Cl)ccc3Cl)oc2C)n1 | 98.5% | 100% | 102% | 111% | 113% | 104% | 109% | 110% | 106% | 108% | 87.6% | 102% | 101% | 107% | 97.7% | 95.8% | 103% | 107%
4 | COC1CC(O)C2=C(CC3C(/C(C)=C\CC=C(C)C)CCC3(C)O2)C1=O (stereo unspecified) | 86.4% | 93.6% | 99.9% | 114% | 113% | 107% | 110% | 109% | 98.6% | 103% | 94.9% | 107% | 109% | 104% | 99.4% | 98.9% | 105% | 107%
5 | N#Cc1c(-c2ccc(Cl)cc2)nc(NN=Cc2cccc(Cl)c2)nc1N1CCOCC1 | 8.74% (active) | 65.1% | 96.7% | 103% | 94.3% | 111% | 75.2% | 87.4% | 96.6% | 89.2% | 76.6% | 93.6% | 92% | 53.3% | 85.9% | 70.8% | 105% | 84%
6 | COc1ccc(Cn2cc(C(=O)N=Nc3c(O)[nH]c4ccc(Br)cc34)nn2)cc1 | 77.5% | 100% | 99.2% | 106% | 105% | 108% | 105% | 112% | 114% | 103% | 106% | 111% | 101% | 107% | 86.3% | 77% | 98.5% | 104%
7 | Fc1ccc(/C=C/c2cc(/C=C/c3ccc(F)cc3)n(-c3cc(F)cc(F)c3)n2)cc1 | 87.5% | 73.8% | 112% | 95.2% | 107% | 97.4% | 90.3% | 108% | 114% | 101% | 80.2% | 97.6% | 103% | 104% | 89% | 84.5% | 93.4% | 105%
8 | COC(=O)c1c(C(=O)OC)c2ccc3c4ncccc4ccc3n2c1C(=O)c1ccc(C)cc1 | 75.8% | 84.1% | 82.7% | 87.1% | 90.9% | 87.8% | 94.4% | 102% | 96.3% | 92.7% | 54.4% | 88.1% | 102% | 98.8% | 86.2% | 95.6% | 107% | 97%
9 | COc1cccc(C(=O)Nc2cccc(NC(=O)c3ccccn3)c2)c1 | 77% | 101% | 104% | 94.3% | 96.4% | 97.7% | 101% | 105% | 116% | 96.1% | 87.4% | 91.3% | 93.2% | 109% | 83% | 94% | 83.2% | 99.6%
10 | C#CCOc1cccc(Nc2ncnc3c(NC(=O)CCl)cccc23)c1 | -39.4% (active) | -40.2% (active) | -0.718% (active) | 67.6% | -27% (active) | 81.7% | -58.9% (active) | -79% (active) | 50.6% | 18.8% | -31.4% (active) | 23% | 26.4% | 1.15% (active) | 10.9% | 2.88% (active) | 91.8% | 28.6%
11 | COCCNC(=O)Cc1cc(-c2ccc(Cl)cc2)n(-c2ccccc2)c1C | 61.9% | 63% | 85.8% | 90% | 67.1% | 95% | 88.6% | 116% | 107% | 86.1% | 56.3% | 83.5% | 93.7% | 94.9% | 88.6% | 80.4% | 99.3% | 91.7%
12 | O=C1c2c(c3c4cc(F)ccc4oc3c3[nH]c4ccccc4c23)C(=O)N1O | 9.66% (active) | 26.2% | 50.8% | 100% | 61.4% | 55.7% | 25.6% | 25.5% | 65.2% | 45.6% | 5.76% (active) | 44.8% | 48.9% | 31.6% | 17.3% | 23.4% | 70.3% | 39.5%
13 | COc1ccc(C2=C/C(=C\c3ccccc3O)C(=O)N2Cc2ccccc2)cc1 | 45.2% | 63% | 70.9% | 111% | 92.6% | 73.8% | 77.5% | 92.9% | 74.8% | 79.9% | 68.9% | 70.4% | -4.21% (active) | 92.2% | 62.8% | 72.5% | 107% | 70.3%
14 | COc1ccc(NC(=O)c2sc3nc(C)c(C(=O)c4ccccc4)cc3c2N)cc1 | 81.2% | 101% | 101% | 82.8% | 91.1% | 92.6% | 101% | 103% | 83.5% | 108% | 91% | 113% | 98% | 90.9% | 88.8% | 108% | 103% | 95.3%
15 | CC1=NC(=S)NC(c2ccccc2)/C1=C1/CC(c2ccccc2O)NN1 (stereo unspecified) | 97.8% | 97.7% | 96.6% | 101% | 101% | 98.2% | 93.2% | 109% | 108% | 104% | 100% | 99.6% | 103% | 100% | 102% | 99.6% | 113% | 104%
16 | COC(=O)c1c(C)nc(C)c2c1C(=O)C(Br)=C(NCCCCO)C2=O | 46.4% | 75.1% | 57.7% | 101% | 38.4% | 121% | 52.9% | 1.87% (active) | 87.7% | 80% | 76.9% | 91.2% | -25.3% (active) | 67.8% | 37.8% | 34.3% | 78.7% | 61.9%
17 | COc1ccc(C2=NN3C(C2)c2cc(Br)ccc2OC3c2ccncc2)cc1 (stereo unspecified) | 64.2% | 77.8% | 82.6% | 88.4% | 78.9% | 70.6% | 48.9% | 80.1% | 89.4% | 82% | 69.1% | 76.6% | 92.4% | 90.7% | 70.7% | 76.8% | 105% | 73%
